The full ranking holds about 33,000 sequences; the median of “E-score (-0.5 to 0.5)” is about -0.035, and the highest 2% start at about 0.35. This excerpt belongs to a sample that is enriched for the highest values.

This experiment has as its target T1, Pdr3 (UniProt P33200).
T1 sequence: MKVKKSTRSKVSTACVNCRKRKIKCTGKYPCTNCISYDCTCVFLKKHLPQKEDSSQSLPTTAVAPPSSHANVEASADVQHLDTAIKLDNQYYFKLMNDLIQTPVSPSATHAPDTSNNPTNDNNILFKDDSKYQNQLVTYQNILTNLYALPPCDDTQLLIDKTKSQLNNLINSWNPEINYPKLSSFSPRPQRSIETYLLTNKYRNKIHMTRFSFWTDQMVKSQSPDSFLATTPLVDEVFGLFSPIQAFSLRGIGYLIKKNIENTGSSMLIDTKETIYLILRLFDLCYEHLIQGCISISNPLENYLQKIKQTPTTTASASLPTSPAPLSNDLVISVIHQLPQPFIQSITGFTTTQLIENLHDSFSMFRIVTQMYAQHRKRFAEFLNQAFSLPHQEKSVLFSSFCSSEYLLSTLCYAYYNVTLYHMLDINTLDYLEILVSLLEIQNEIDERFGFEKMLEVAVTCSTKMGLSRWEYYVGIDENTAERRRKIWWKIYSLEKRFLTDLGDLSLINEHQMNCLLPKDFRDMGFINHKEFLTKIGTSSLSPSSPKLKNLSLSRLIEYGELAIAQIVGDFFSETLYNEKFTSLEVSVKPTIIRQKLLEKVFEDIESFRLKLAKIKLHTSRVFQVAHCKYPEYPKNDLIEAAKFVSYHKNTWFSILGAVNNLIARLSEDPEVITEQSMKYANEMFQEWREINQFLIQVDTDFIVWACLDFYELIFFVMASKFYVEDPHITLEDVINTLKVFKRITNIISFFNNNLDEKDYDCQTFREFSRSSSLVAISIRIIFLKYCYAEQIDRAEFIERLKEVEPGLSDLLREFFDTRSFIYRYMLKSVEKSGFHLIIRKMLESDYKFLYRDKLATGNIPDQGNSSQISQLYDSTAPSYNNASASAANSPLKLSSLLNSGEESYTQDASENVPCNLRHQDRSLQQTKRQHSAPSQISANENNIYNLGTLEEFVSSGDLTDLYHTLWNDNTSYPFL
The experiment is described as follows: PBM E-score (8-mer binding enrichment) (E-score (-0.5 to 0.5)); higher = stronger / more preferred TF binding. The conditions noted are these: protein concentration: 200 nM; construct: GST-full length. Put shortly: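 Detection of bound protein used fluorescent anti-GST, with scans normalised by masliner. The proteins were GST-tagged yeast transcription factors applied at about 100-200 nM to universal all-10-mer Agilent arrays made double-stranded by primer extension. Each ungapped eight-base word, pooled with its reverse complement, was scored with an E-score from the Universal PBM Analysis Suite.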
For CCACAGGA, the “PBM E-score” value stood at -0.15. The figure for ACCGCCCG is 0.227; for CAAGGAAG it is -0.0209. The figure for GATTCCAC is 0.19.

For AAGGTTGC, the “PBM E-score” value was -0.0716. The figure for ATCCGTGC is 0.267.

With CTGCCCCA, the “PBM E-score” value turned out to be -0.045. As for AAAACCCG, the “PBM E-score” value was found to be 0.319.

In the case of GGGGGAAA, the “PBM E-score” value was 0.138. Consider AGCTGGAG, for which the “PBM E-score” value was -0.163. The figure for CGCGGACC is 0.437. The figure for ATGTCTGA is -0.106; for ATCTTCCA it is -0.196.

ATCGCGGA: the “PBM E-score” value is 0.282. The figure for GGCGGAGA is 0.288; for AACCCGGC it is 0.289; for TCCGGCAA it is 0.356.

CCTTCCGA: the “PBM E-score” value was 0.323. Take GTCAGATA: the “PBM E-score” value came out at -0.0744. With CCGGTTCG, the “PBM E-score” value was 0.217. The figure for CCCACCCA is 0.073; for AGGGATCC it is 0.196.

As for ATCCCGCG, the “PBM E-score” value came out at 0.465. The figure for TCCCCGAA is 0.232; for ACACCACT it is 0.108. The figure for TACCGGCA is 0.214; for CAACCGGA it is 0.379; for CTTCCGGA it is 0.451. Take AGTCCGGA: the “PBM E-score” value worked out at 0.422. Regarding TCACCGGA, the “PBM E-score” value was 0.329. As for CAGAACAA, the “PBM E-score” value is 0.0215.

For the sequence AGCGGGAA, the “PBM E-score” value was 0.232. The figure for CATCCGCG is 0.359; for CGGAAAAG it is 0.415; for AAGGAACC it is 0.217. ACGGGATG: the “PBM E-score” value was 0.283. The figure for ACAGTTCT is 0.082. The figure for ACCCGCCC is 0.348; for CGTAGAGA it is -0.182. Turning to AGTCCCGA, the “PBM E-score” value is 0.147.

In the case of ACCGGGGC, the “PBM E-score” value was 0.224. The figure for CAATCATG is -0.189; for ACTTCCTG it is -0.121; for ATCGCATC it is 0.121.

Take ACAATGCT: the “PBM E-score” value stood at -0.171. The figure for AGGGTTCC is 0.249; for AGCCGGAA it is 0.438. The figure for ACCGGGAA is 0.309; for GGGAAACA it is 0.161. The figure for CGAAATAG is 0.0496; for ACGGCCGG it is 0.344; for AATCTTGT it is 0.126. For CCCGGAGC, the “PBM E-score” value amounted to 0.39. The figure for GAGCCGGA is 0.362; for ATTCCCCG it is 0.28; for CATCGGAG it is 0.0478.

With AGATAGGC, the “PBM E-score” value is -0.16. The figure for AAGTGGAA is -0.0995. The figure for ACTAGCCG is 0.105; for ACTGCCCG it is 0.179. The figure for CGACGGAG is 0.331; for ATCTCCGC it is 0.292; for CGATCCCG it is 0.361. With ACCAAATA, the “PBM E-score” value was found to be 0.0784. Take AAATAGTA: the “PBM E-score” value was 0.152.

Consider TATTCCCA, for which the “PBM E-score” value was 0.0626. The figure for GTAACGTA is -0.165; for CGCTCGGA it is 0.359. Take GCCTCATA: the “PBM E-score” value is 0.0142. The figure for GGCCGGAC is 0.216; for ATGCGGAA it is 0.416; for ATCCCGGG it is 0.455. The figure for ACGGAGAG is 0.319; for ACACTCCG it is 0.204. The figure for CCGATGGC is 0.175; for ACGTTCCT it is 0.0124; for AAGCGGAG it is 0.0882.

Turning to AATCTCCG, the “PBM E-score” value amounted to 0.322. The figure for CCCTGCTA is -0.0619. The figure for ACGATCCG is 0.368; for GCCCGGTA it is 0.102. With TCCATCAA, the “PBM E-score” value was found to be 0.0544. The figure for AACCGCTG is -0.114; for CTGAATGC it is -0.0711; for ATATCCGC it is 0.333. On to CTGAGAAA, for which the “PBM E-score” value was found to be -0.236.
